Source: PubChem BioAssay AID588342 (National Center for Advancing Translational Sciences (NCATS), 2011)
Screen size: about 360,000 compounds; about 25,000 (6.9%) were called active. About 9% were inconclusive and are not listed. Calls follow the shape of the dose curve; as a rule, active = well fitted inhibition curve with a large enough effect; inconclusive = small, poorly fitted or top-dose-only effect; inactive = flat fitted curve, though single readings scatter. The list comes from a sample in which actives are over-represented; it also holds similar structures and randomly drawn compounds.

Biological target: Luciferin 4-monooxygenase (Photinus pyralis) (UniProt P08659)
Sequence (P08659 whole entry, looked up): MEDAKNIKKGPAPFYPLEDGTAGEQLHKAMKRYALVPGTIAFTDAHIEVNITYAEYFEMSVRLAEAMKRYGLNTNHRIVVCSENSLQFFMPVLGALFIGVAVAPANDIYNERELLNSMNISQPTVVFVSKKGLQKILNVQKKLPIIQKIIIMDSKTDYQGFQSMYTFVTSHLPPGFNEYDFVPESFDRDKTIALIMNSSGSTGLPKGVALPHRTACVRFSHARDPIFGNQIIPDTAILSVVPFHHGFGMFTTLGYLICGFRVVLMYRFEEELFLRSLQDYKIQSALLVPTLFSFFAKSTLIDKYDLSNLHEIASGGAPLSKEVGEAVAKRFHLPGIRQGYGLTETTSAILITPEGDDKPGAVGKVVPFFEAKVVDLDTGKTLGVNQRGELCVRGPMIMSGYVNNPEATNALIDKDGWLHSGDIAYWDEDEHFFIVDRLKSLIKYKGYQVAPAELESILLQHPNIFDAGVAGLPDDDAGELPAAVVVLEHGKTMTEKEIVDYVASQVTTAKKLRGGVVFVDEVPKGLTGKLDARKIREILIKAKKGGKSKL
Assay: qHTS profiling assay for firefly luciferase inhibitor/activator using purifed enzyme and Km concentrations of substrates (counterscreen for miR-21 project); also: nearly all actives have a fitted effect of over 55% in size;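 as to activity change, negative = inhibition: plate controls were vehicle for no effect and reference inhibitor for full effect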
Details: purified FLuc, luminescence inhibition; series mostly up to 57.5 µM; activity change, negative = inhibition: at the top concentration
Excerpt: MLPCN Grant: 1 R21 NS059478-01 (miR-21 grant) Assay Provider: NCGC NCGC Assay Overview: Firefly (Photinus pyralis) luciferase is one of the most commonly used transcriptional reporters for a number of reasons. It is considered one of the more dynamically responsive reporters -that is, responsive to changes in reporter transcription - as it requires no post-translational modifications and is enzymatically active directly after protein synthesis (Wood, 1998). Additionally, the half-life of the luciferase protein is short relative to other reporter-gene products (Wood, 1995). Whereas reporters with long half-lives potentially allow for increased signal due to accumulation of reporter-gene product, once accumulated in the cell, dynamic changes in reporter-gene expression may be difficult to detect(Fan and Wood, 2007; Almond et al., 2004). It has been shown that wild-type P. pyralis luciferase has a half-life of approximately […] hours in mammalian cells (Thompson et al., 1991). Firefly luciferase reporter-gene assays are also generally considered one of the most sensitive assay types (Wood, 1995; Wood, 1998). Although light produced in a bioluminescence reaction is of lower intensity than that produced during fluorescence emission, this is offset by little to no background light inherent to luminescent assays. Thus the luciferase reporter can be expressed at much lower levels than fluorescent proteins while still providing robust signal. # However, it was initially observed, in 1991, by Thompson et al., that compounds that resemble the substrates of firefly luciferase (FLuc) can act as competitive inhibitors of the enzyme, and that these compounds, upon interaction with luciferase in the cell, can actually stabilize the protein and increase its half-life. Accumulated intracellular FLuc protein can be measured as an increase in luminescence signal, upon addition of detection reagents (which contain high concentrations of FLuc substrates) commonly used in high-throughput screening. In cell-based reporter gene assays that use FLuc as the reporter gene to quantitate the potential influence of a given compound against the target biology, this apparent increase in luminescence can mistakenly be interpreted as identification of a compound that is active against the target of interest. This is the case for the miR-21 FLuc reporter gene assay used to identify inhibitors of the miR-21 pathway (PubChem AID 2289) - compounds of interest will inhibit miR-21 biogenesis/expression or activity, and are identified by causing an increase in luminescence, due to increased FLuc translation. However, FLuc inhibitory compounds that stabilize the FLuc protein will give an identical read-out, making it difficult to distinguish compounds that are active against the target from those active against FLuc. Previous profiling work to determine the prevalence of compounds that affect FLuc enzymatic activity (PubChem AID 411) identified that ~3% of the MLSMR library (then at ~72K) inhibited FLuc. […] Since the MLSMR had grown to ~350K compounds, and since it was expected that a significant percentage of compounds found active in the miR-21 FLuc assay would be FLuc inhibitors, the library was screened for activity against FLuc using a biochemical assay of purified FLuc and KM concentrations of FLuc substrates (D-luciferin and ATP).
NCGC Assay Protocol Summary: Reagents: 50mM Tris acetate, pH 7.5; 10mM Mg acetate; 10uM D-luciferin (Sigma #L9504); 10uM ATP; 0.01% Tween-20; 0.05% BSA; 10nM P. pyralis luciferase (Sigma #L9506) Control compounds used were two known firefly luciferase inhibitors (compounds (2) and (5) in Auld et al., 2010), and DMSO. […]

Which “activity change, negative = inhibition” value does the source give for Cc1cc(NS(=O)(=O)c2ccc(NC(=O)c3ccccc3C)cc2)nc(C)n1 here?
Its value is -3.53% (inactive).

COc1ccc(-c2c(C#Cc3ccccc3)c3ccccc3n2C)cc1 was tested. Which Potency did it give?
Its Potency is 12 µM (active).

With Cc1cc(NC(=O)COc2ccc([N+](=O)[O-])cc2)no1 as the compound, how does the “activity change, negative = inhibition” value read?
The value was 2.75% (inactive).

CC(=O)N1CCN(c2ccccc2NC(=S)NC(=O)c2cc3ccccc3o2)CC1 was tested. Which “activity change, negative = inhibition” value did it give?
Its value is 2.35% (inactive).

Which Potency does the source give for Cc1ccc(N/C=C/C(=O)c2ccccc2)cc1C here?
Its Potency is 0.151 µM (active).

Which Potency does the source give for O=c1c2ccccc2nc(N/N=C/c2ccccc2)n1O here?
The Potency was 1.51 µM (active).

Cc1cccc(NC(=O)c2cccnc2Cl)n1 was tested. Which “activity change, negative = inhibition” value did it give?
Its value is 2.18% (inactive).

For COc1ccc(NC(C)=O)cc1NC(=O)CN1CCN(c2ccc(F)cc2)CC1, which “activity change, negative = inhibition” value is on record?
Its value is 1.43% (inactive).

For CCCCCn1c(=O)[nH]c2cc(C(=O)Nc3cc(C)cc(C)c3)ccc2c1=O, which “activity change, negative = inhibition” value is on record?
The value was 2.7% (inactive).

For COc1ccc(/C=N/Nc2nc(-c3ccc(C)cc3)c(C#N)c(=O)[nH]2)cc1, which “activity change, negative = inhibition” value is on record?
Its value is 2.09% (inactive).

Which “activity change, negative = inhibition” value does the source give for CC(C)Nc1nnc(SCC(=O)c2c[nH]c3ccccc23)s1 here?
The value was -11.3% (inactive).

For CCCCCn1c(=O)[nH]c2cc(C(=O)NCCN(C)CCCC)ccc2c1=O, which “activity change, negative = inhibition” value is on record?
The value was 0.508% (inactive).

Which Potency does the source give for c1ccc(-n2nc3ccccc3n2)cc1 here?
Its Potency is 19 µM (active).

With Cn1cc(CN2CCCCC2c2ccccn2)c(-c2ccc3c(c2)OCCO3)n1 (stereo not drawn) as the compound, how does the “activity change, negative = inhibition” value read?
Its value is 0.917% (inactive).

How did the Potency turn out when CC(=O)Nc1cccc(-c2nc3ccccc3s2)c1C was run?
The Potency was 6.01 µM (active).

How did the “activity change, negative = inhibition” value turn out when O=C(NC(Nc1nc2ccc([N+](=O)[O-])cc2s1)(C(F)(F)F)C(F)(F)F)c1ccccc1 was run?
Its value is -0.0039% (inactive).

For CSc1ccc(C#N)cc1NC(=O)c1ccc(Cl)cc1, which “activity change, negative = inhibition” value is on record?
Its value is 4.33% (inactive).

For Cc1cc(NC(=O)CN2CCCCC2C)nc2c1c(=O)oc1ccccc12 (stereo not drawn), which “activity change, negative = inhibition” value is on record?
Its value is 1.83% (inactive).

With Cc1ccc(S(=O)(=O)N2CCC(C(=O)Nc3cc(C)ccc3C)CC2)cc1 as the compound, how does the “activity change, negative = inhibition” value read?
Its value is -1.47% (inactive).

Which “activity change, negative = inhibition” value does the source give for Cc1cc(C)cc(NC(=O)Cn2c(=O)c3ccccc3n3nncc23)c1 here?
Its value is 2.23% (inactive).

How did the “activity change, negative = inhibition” value turn out when N=C1/C(=C/c2cccn2-c2cccc([N+](=O)[O-])c2)C(=O)N=C2SC=CN12 was run?
The value was 4.38% (inactive).

Which Potency does the source give for Oc1ccccc1-c1cc(-c2ccc(Cl)cc2)n[nH]1 here?
Its Potency is 0.953 µM (active).

With Cc1ccc(-n2nc3ccc(NC(=O)/C=C/c4ccco4)cc3n2)cc1C as the compound, how does the Potency read?
Its Potency is 9.53 µM (active).

With Cn1c(SCC(=O)Nc2nccs2)nnc1-c1cccnc1 as the compound, how does the “activity change, negative = inhibition” value read?
Its value is 2.95% (inactive).

CCCCOc1ccc(NC(=O)c2cc3c(n(-c4ccc(Cl)cc4)c2=O)CCCC3=O)cc1 was tested. Which “activity change, negative = inhibition” value did it give?
The value was -1.22% (inactive).

Which “activity change, negative = inhibition” value does the source give for O=C(N/N=C/c1ccc(Br)o1)c1cncc(Br)c1 here?
Its value is -5.46% (inactive).

Cc1ccc(-c2nc(SCc3ccc(Br)cc3)n3[nH]c(=O)cc3n2)cc1 was tested. Which “activity change, negative = inhibition” value did it give?
Its value is -10.4% (inactive).

Which “activity change, negative = inhibition” value does the source give for Cc1ccc(O)c(NC(=O)c2cc(-c3ccc(F)cc3)no2)c1 here?
The value was -8.31% (inactive).

Which “activity change, negative = inhibition” value does the source give for NC(=O)Cn1cc(/C=N\NS(=O)(=O)c2ccccc2)c2ccccc21 here?
Its value is -3.8% (inactive).

How did the “activity change, negative = inhibition” value turn out when Cc1cc(C)c(NC(=O)CSc2nc3nccnc3c(=O)n2CCc2c[nH]c3ccccc23)c(C)c1 was run?
Its value is 1.53% (inactive).

Which “activity change, negative = inhibition” value does the source give for O=C(CN1CCN(c2nc(-c3ccccc3)cs2)CC1)NCc1ccc2c(c1)OCO2 here?
Its value is -1.74% (inactive).

For CN(CC(=O)Nc1ccc(Cl)cc1)CC(=O)Nc1cccc2ccccc12, which “activity change, negative = inhibition” value is on record?
Its value is 2.54% (inactive).

Cc1cccc(C)c1Nc1nnc(SCC(=O)Nc2sccc2C#N)s1 was tested. Which “activity change, negative = inhibition” value did it give?
The value was -3.48% (inactive).

For CCOC(=O)N1CCC(NC(=O)c2ccc3nc(N4CCOCC4)sc3c2)CC1, which “activity change, negative = inhibition” value is on record?
Its value is -1.13% (inactive).

How did the Potency turn out when O=C(Nc1ccc2c(c1)OCO2)C1CC1(Cl)Cl (stereo not drawn) was run?
The Potency was 16.9 µM (active).

How did the Potency turn out when OCCCN1c2ccccc2Nc2nnc(-c3ccccc3)cc21 was run?
Its Potency is 1.9 µM (active).

CC(=O)c1c(C)n(S(=O)(=O)c2ccc(Cl)cc2)c2ccc(NS(=O)(=O)c3ccc(Cl)cc3)cc12 was tested. Which “activity change, negative = inhibition” value did it give?
Its value is 0.804% (inactive).

Which Potency does the source give for COc1cc(C#Cc2ccc3cc(CCCO)oc(=O)c3c2)cc(OC)c1 here?
The Potency was 4.78 µM (active).

For CCc1ccc(NC(=O)CCNS(=O)(=O)c2cccs2)cc1, which “activity change, negative = inhibition” value is on record?
Its value is -19.1% (inactive).

Which “activity change, negative = inhibition” value does the source give for O=C(c1cccs1)c1cn(CCOc2ccc(Cl)cc2)c2ccccc12 here?
The value was -4.78% (inactive).

For CC(C)c1ccc(NC(=O)Cn2nnc(C(=O)NCCc3ccccc3)c2N)cc1, which “activity change, negative = inhibition” value is on record?
The value was -5.02% (inactive).

For Cc1cc(C)c(C#N)c(SCC(=O)N(CC(C)C)C2CCS(=O)(=O)C2)n1 (stereo not drawn), which “activity change, negative = inhibition” value is on record?
The value was 0.183% (inactive).

COc1ccc(OC)c(CCNC(=O)CCCn2c(=O)c3cccn3c3cccnc32)c1 was tested. Which “activity change, negative = inhibition” value did it give?
The value was -0.342% (inactive).

O=C(CN1CCCSc2ccccc21)N1CCN(S(=O)(=O)c2ccccc2)CC1 was tested. Which “activity change, negative = inhibition” value did it give?
The value was 1.35% (inactive).

How did the “activity change, negative = inhibition” value turn out when O=C(O)c1ccccc1-c1ccccc1C(=O)Nc1cccc2ccccc12 was run?
The value was -0.517% (inactive).

For COc1ccc(/C=N/NC(=O)CNC(=O)c2ccc(S(=O)(=O)N3CCCC3)cc2)c(OC)c1, which “activity change, negative = inhibition” value is on record?
Its value is -9.97% (inactive).

With Cc1[nH]c2ccccc2c1C(=O)C(C)Sc1nnc(C2CC2)o1 (stereo not drawn) as the compound, how does the “activity change, negative = inhibition” value read?
The value was 1.18% (inactive).

How did the “activity change, negative = inhibition” value turn out when Cc1ccc(-c2cn3c(n2)sc2cc(C(=O)NCCCc4ccccc4)ccc23)cc1 was run?
Its value is -7.52% (inactive).

CCC1C/C(=C/c2cccs2)C(=O)/C(=C/c2cccs2)C1 (stereo not drawn) was tested. Which “activity change, negative = inhibition” value did it give?
The value was -0.238% (inactive).

Which “activity change, negative = inhibition” value does the source give for O=C(COc1ccccc1O)NC1CCCC1 here?
The value was -1.18% (inactive).

For Cc1ccc(C(=O)OCC(=O)Nc2ccc(Cl)cn2)cc1S(=O)(=O)N1CCOCC1, which “activity change, negative = inhibition” value is on record?
Its value is 3.23% (inactive).

Which “activity change, negative = inhibition” value does the source give for Cc1cccc(-c2nc(CS(=O)CC(=O)NC(C)CCc3ccccc3)c(C)o2)c1 (stereo not drawn) here?
Its value is -2.47% (inactive).

For COc1cc(OC)c(C(=O)OCC(=O)N2CC(=O)Nc3ccccc32)cc1OC, which “activity change, negative = inhibition” value is on record?
Its value is 0.484% (inactive).
